In PubChem BioAssay AID1845225 (National Center for Advancing Translational Sciences (NCATS), 2023):
Records with an inconclusive call do not appear. Values without a mark were called inactive. Calls come from the whole dose curve; as a rule, active = well fitted curve in the direction sought with a large enough effect; inconclusive = small, poorly fitted or top-dose-only effect, or effect the other way, or another doubt; inactive = no such curve, though single readings can be large or run the other way.

Experiment: Confirmatory redox qHTS assay for identification of artifact compounds.
Settings: Amplex Red/HRP redox cycling with DTT, fluorescence; series mostly up to 39 µM; redox activity vs DA3003: at the top concentration
Text: PI: Alexander Tropsha Ph.D. UNC Eshelman School of Pharmacy University of North Carolina, Chapel Hill, North Carolina Hits from high-throughput screening (HTS) of chemical libraries are often false positives due to their interference with the assay detection technology. In response to this problem, we generated the largest publicly available library of chemical liabilities and developed a free webtool to predict HTS artifacts, both of which are described herein. More specifically, we generated, curated, and integrated HTS datasets for thiol reactivity, redox activity, and luciferase (firefly and nano) activity. Using these curated datasets, we developed and validated several Quantitative Structure-Interference Relationship (QSIR) models to predict nuisance behavior. […] These models were employed for virtual profiling of the National Center for Advancing Translational Science's (NCATS) in-house library, and 256 compounds for each assay were selected for the experimental validation of nuisance behavior. The BA for these external predictions ranged from 58 to 78% for compounds within the applicability domains of the models. […] The models developed in this study, along with aggregation models previously developed by our group (SCAM Detective) were implemented in "Liability Predictor," an online tool which may be used as part of chemical library design or for triaging HTS hits. Both the models and the curated datasets are publicly available at https://liability.mml.unc.edu/.
PROTOCOL TABLE SEQUENCE No. (e.g., 1, 2, 3, etc.); […] (e.g., Cells, Incubation, Reagent, etc.); VALUE; DESCRIPTION. 1; Reagent; 3 uL; Amplex Red and HRP mixture. 2; Compounds and control; 16 nL; Kalypsis pin tool (Wako USA) equipped with a 1536-well pin head. 3; Incubation; 15 min. 4; Reagent; 1 uL; […]. 5; Incubation; 30 min. 6; Detection; Fluorescence, ViewLux microplate reader, 525 nm excitation, 598 nm emission. NOTES (numbers refer to Sequence numbers above) 1. 3 uL of a mixture containing Amplex Red (25 uM final concentration) and horseradish peroxidase (HRP; 250 mU/mL final concentration) in assay buffer (HBSS) was dispensed into all wells of a 1536-well assay plate (solid-bottom black plate; Greiner Bio One, Monroe, NC). 2. […] 3. 15 min. incubation at room temperature protected from light. 4. 1 uL of DTT (prepared fresh; final concentration 250 uM) was dispensed for a final assay volume of 4 uL. 5. Plates were centrifuged (121xg, 15 seconds) and incubated for 30 minutes at room temperature protected from light. 6. Samples were read for fluorescence (Ex/Em = 525(20)/598(25) nm) on a ViewLux CCD imager (PerkinElmer). Data were normalized to DMSO (0% activity) and DA3003 (10 uM final concentration; 100% activity) and the resulting percent inhibition data were fitted to a 4-parameter Hill equation using NCATS in-house software.

**Q.** Which “redox activity vs DA3003” value does the source give for `Clc1ccc(C(Cl)(Cl)Cl)cc1Cl` here?
**A.** The value was -1.25%.

**Q.** Which “redox activity vs DA3003” value does the source give for `CSc1nc(NC(C)C)nc(NC(C)C)n1` here?
**A.** Its value is -0.557%.

**Q.** With `Oc1cccc[c]1[Hg][Cl]` as the molecule, how does the “redox activity vs DA3003” value read?
**A.** The value was -0.83%.

**Q.** With `Cn1c(=O)n(C)c2cc(CNCCc3ccccc3)ccc21` as the molecule, how does the “redox activity vs DA3003” value read?
**A.** Its value is 0.209%.

**Q.** For `CCCOC(=O)c1ccccc1C(=O)OCCC`, which “redox activity vs DA3003” value is on record?
**A.** The value was -1.08%.

**Q.** With `Cc1ccc(C(C)C)c(OCC(=O)N2CCN(CCc3ccncc3)CC2)c1` as the molecule, how does the “redox activity vs DA3003” value read?
**A.** The value was 5.17%.

**Q.** For `CCOc1ccc(CCNC(=O)c2cc3ccccc3n2CCN2CCOCC2)cc1OCC`, which “redox activity vs DA3003” value is on record?
**A.** Its value is 18.3%.
